Structures are written as SMILES. The panel holds about 83,000 compounds, 20% with a hit somewhere; the sample as a whole holds those more often.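 The endpoint reported here, percent growth, reads 100 for growth as untreated, 0 for no net growth and -100 for all cells dead.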 Unmarked numbers belong to inactive results. Activity calls are given as the source filed them. The calls were made as follows: active = growth percent below 10; inactive = the rest.

The subject of the experiment is HL-60(TB) leukemia. Put plainly: NCI-60 one-dose screen, 48 h (100 = growth as untreated, 0 = no growth, -100 = all killed). The settings on record: 10 µM unless noted.
Regarding `NC/C(=C/F)COc1ccc2nc(NCc3cccnc3)oc2c1`, the growth is 125%.
`CCN(CC)S(=O)(=O)c1ccc(-c2nc(C(Cl)Cl)nc3cc(C)nn23)cc1`: the growth was -9.17% (active).
In the case of `Cc1ccc(-n2cc(/C=N/NC(=O)c3nc(N)n[nH]3)c(-c3ccc(S(C)(=O)=O)cc3)n2)cc1` it was 95.1%.
In the case of `COc1ccc(NC2=C(Cl)C(=O)c3nc(C)ccc3C2=O)cc1OC` it was 9.95% (active).
In the case of `N#Cc1cccc(CN2CCC3=C(C2)C(=O)N(Cc2ccc(Cl)cc2)C2=NCCN23)c1` it was 16.2%; in that of `COc1cc(OC)c(S(N)(=O)=O)cc1C(=O)/C=C/c1ccc(C)cc1`, 6.73% (active).
As for `C=C(C)[C@@H]1CC[C@]2(C)[C@H](CC=C3[C@@H]4CC(C)(C)CC[C@]4(C(=O)NCC#CCN4CCN(C)CC4)CC[C@]32C)[C@@]1(C)CCC#N`, the growth was -47.9% (active).
`O=c1oc2ccc(-c3ccc(F)cc3F)cc2c(=O)n1-c1ccc(Br)cc1F`: the growth is 58.8%.
In the case of `CCOC(=O)c1ccc(NC2=C(Cl)C(=O)c3nc(C)ccc3C2=O)cc1` it was 47.5%.
In the case of `OC1CCN(CCCOc2c3ccccc3nc3c2oc2ccccc23)CC1` it was 6.8% (active).
In the case of `O=C1c2c(O)cc(O)cc2O[C@@H](c2ccc(O)cc2)[C@@H]1c1c(O)cc(O)c2c(=O)cc(-c3ccc(O)c(O)c3)oc12` it was 103%; in that of `CC[C@H](C)[C@H]1NC(=O)[C@@H]([C@H](O)C(C)C)NC(=O)[C@@H](C)N(C)C(=O)[C@H](C)N(C)C(=O)[C@H](CC(C)C)NC(=O)[C@H](CC(C)C)N(C)C(=O)[C@H](C)N(C)C1=O`, -19.4% (active).
`Nc1nc(N)c2c(n1)NC(c1ccc(Cl)cc1)CC(c1ccc(Nc3nc(NCCO)nc(N4CCOCC4)n3)cc1)=N2` (stereo not given): the growth was 27%.
In the case of `NS(=O)(=O)c1ccc(Nc2nc(N/N=C/CCc3ccccc3)nc(Nc3ccccc3)n2)cc1` it was 107%; in that of `COc1ccc([C@@H]2[C@@H](O)C(=O)N2c2cc(OC)c(OC)c(OC)c2)cc1F`, -15.8% (active).
With `O=C(Nc1cccc(Cl)c1)Nc1nc2ccc(-c3cccc4ccccc34)cc2s1`, the growth is 66.9%.
In the case of `c1ccc2c(NCCCN3CCOCC3)c3oc4ccccc4c3nc2c1` it was -21.5% (active).
In the case of `CCN(CC)c1ccc(/C=N/NC(=O)c2ccc(NS(C)(=O)=O)cc2)cc1` it was 3.16% (active); in that of `COc1cc(/C=N\NC(=O)c2ccc3nc(-c4ccc(Br)cc4)[nH]c3c2)cc(OC)c1OC`, 27%.
With `CC[C@]12C=CCN3CC[C@]4(C(=C(C(=O)OC)C1)Nc1cc5c(cc14)[C@@H]1[C@H](O5)[C@@H](O)[C@@]4(CC)CC(C(=O)OC)=C5Nc6cc(O)ccc6[C@@]56CCN1C46)C32` (stereo not given in full), the growth is -9.82% (active).
In the case of `O=c1[nH]c2cc(Cl)ccc2n1C1CCN(c2ccc3nnc(Cl)n3n2)CC1` it was 93.1%.
Turning to `C/C(=N\NC(=O)/C=C/CC(=O)O)c1nnn(-c2ccc([N+](=O)[O-])cc2)c1C`, the growth is 98%.
In the case of `CN(C)c1ccc(/C=C2\Cc3c(F)ccc(Br)c3C2=O)cc1` it was 79.6%.
In the case of `O=S(=O)(NCCCNc1nccc(-c2[nH]c(-c3ccccc3)nc2-c2ccc(Cl)c(O)c2)n1)c1ccc(Br)cc1` it was 13.1%.
In the case of `CCOC(=O)c1c(NC(=O)c2ccccc2C(F)(F)F)sc2c1CCC(=O)C2` it was 33.4%.
As for `C#CCNC1CCC(c2csc(C#C)n2)=C1C` (stereo not given), the growth is 90.6%.
In the case of `CCOC(=O)c1c(Nc2ccccc2)nn2c(-c3ccc(OC)c(OC)c3)ccnc12` it was 43.3%; in that of `C/C(=N/NC(N)=S)c1ccc(Nc2nc(SCC(C)C)nc(-c3ccc(F)cc3)c2C#N)cc1`, 73.9%.
In the case of `C#CCOc1cccc(-c2nc(N)nc(Nc3ccccc3SSc3ccccc3Nc3nc(N)nc(-c4cccc(OCC#C)c4)n3)n2)c1` it was 23.7%; in that of `CC(=O)/C(N=Nc1ccc2oc(=O)ccc2c1)=C(\C)O`, -15.3% (active).
`N/C(=N\c1nc2c(Cl)cc(Cl)cc2s1)C(Cl)(Cl)Cl`: the growth was 4.49% (active).
In the case of `O=C1[C@H]2Cc3c([nH]c4ccccc34)[C@@H](c3c(Cl)cccc3Cl)N2C(=O)CN1C1CCN(CC2CCCCC2)CC1` it was 35.4%.
In the case of `N/C(=N\c1nc2c(Br)cccc2s1)C(Br)Br` it was 7% (active); in that of `COc1ccc(-c2cc(-c3ccc(N(C)C)cc3)n3c(n2)nc2ccccc23)cc1`, 18.4%.
In the case of `O=C1[C@H]2Cc3c([nH]c4ccccc34)[C@@H](c3ccc(Cl)cc3)N2C(=O)CN1C1CCN(Cc2c(Cl)cccc2Cl)CC1` it was 108%.
Take `C=C(C)[C@@H]1CC[C@]2(COP(=O)(OCC)OCC)CC[C@]3(C)[C@H](CC[C@@H]4[C@@]5(C)CCCNC(C)(C)[C@@H]5CC[C@]43C)[C@@H]12`: the growth is -56.4% (active).
In the case of `C#C[C@]1(O)CC[C@H]2[C@@H]3CC=C4c5sc(-c6ccc(F)cn6)nc5CC[C@]4(C)[C@H]3CC[C@@]21C` it was 8.65% (active).
As for `COc1ccc(C2CC(c3cccc(OCCCCOc4cccc(C5=NN(C(C)=O)C(c6ccc(OC)cc6)C5)c4)c3)=NN2C(C)=O)cc1` (stereo not given), the growth is 46.2%.
`CN1CCN(Cc2ccc(NC(=O)c3cncc(C#Cc4cnc5[nH]ncc5c4)c3)cc2C(F)(F)F)CC1`: the growth was 8.94% (active).
As for `O=C(/C=C/Nc1ccc(S(=O)(=O)O)cc1)c1ccc(F)cc1`, the growth was 102%.
